{"source": "the supplement of paper PMC8975748", "note": "Counter-ions that a name gives are not always drawn."}
{"test_system": "Saccharomyces cerevisiae BY4741 SeMeCo community", "test": "z-score of subpopulation abundance vs DMSO median, subpopulation auxotrophic for LU; higher = larger share of this subpopulation than in DMSO controls", "conditions": "10 µM; 24 h; SM minimal medium; subpopulation (auxotrophy): LU", "method": "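Fluorescent four-plasmid SeMeCo (self-establishing metabolically cooperating S. cerevisiae BY4741 community; plasmids pH-mRuby2, pL-mWasabi, pU-eCFP, pM-TagRFP657) was grown 24 h in minimal SM medium with each Selleck FDA-approved drug at 10 µM in 384-well plates. Cells were fixed and imaged by high-content confocal microscopy. For each auxotrophic subpopulation (and the prototroph), a z-score gives the deviation from the DMSO vehicle-control population median.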"}
{"compound": "COC(=O)C1=C(C)NC(C)=C(C(=O)OCCN2CCN(C(c3ccccc3)c3ccccc3)CC2)C1c1cccc([N+](=O)[O-])c1", "note": "(stereo not given) [Manidipine 2HCl]", "z-score of subpopulation abundance": -0.77}
{"compound": "CCC1=C(C)CN(C(=O)NCCc2ccc(S(=O)(=O)NC(=O)N[C@H]3CC[C@H](C)CC3)cc2)C1=O", "note": "[Glimepiride]", "z-score of subpopulation abundance": -0.1}
{"compound": "CNCC[C@H](Oc1cccc2ccccc12)c1cccs1", "note": "[Duloxetine HCl]", "z-score of subpopulation abundance": -0.43}
{"compound": "CC[C@H](C)C(=O)O[C@H]1C[C@H](O)C=C2C=C[C@H](C)[C@H](CC[C@@H](O)C[C@@H](O)CC(=O)O)[C@H]21", "note": "[Pravastatin]", "z-score of subpopulation abundance": 0.89}
{"compound": "COc1cc2c(cc1OC)-c1cc3ccc(OC)c(OC)c3c[n+]1CC2", "note": "[Palmatine]", "z-score of subpopulation abundance": -0.2}
{"compound": "Cn1c(=O)c2c(ncn2CC2OCCO2)n(C)c1=O", "note": "[Doxofylline]", "z-score of subpopulation abundance": 0.9}
{"compound": "CCOc1cc(N)c(Cl)cc1C(=O)NCC1CN(Cc2ccc(F)cc2)CCO1", "note": "(stereo not given) [Mosapride Citrate]", "z-score of subpopulation abundance": 0.9}
{"compound": "O=C(O)c1cc(-c2ccc(F)cc2F)ccc1O", "note": "[Diflunisal]", "z-score of subpopulation abundance": -1.6}
{"compound": "CC(=O)OCC(CCn1cnc2cnc(N)nc21)COC(C)=O", "note": "[Famciclovir]", "z-score of subpopulation abundance": -0.41}
{"compound": "CCCCC(=O)O[C@H]1CC[C@H]2[C@@H]3CCc4cc(O)ccc4[C@H]3CC[C@]12C", "note": "[Estradiol valerate]", "z-score of subpopulation abundance": -0.16}
{"compound": "C[C@@H](O)[C@H]1C(=O)N2C(C(=O)O)=C(S[C@@H]3CN[C@H](CNS(N)(=O)=O)C3)[C@H](C)[C@H]12", "note": "[Doripenem Hydrate]", "z-score of subpopulation abundance": 0.22}
{"compound": "CC1(C)S[C@@H]2[C@H](NC(=O)Cc3ccccc3)C(=O)N2[C@H]1C(=O)O", "note": "[Penicillin G Sodium]", "z-score of subpopulation abundance": 0.16}
{"compound": "CC[C@@]1(O)C(=O)OCc2c1cc1n(c2=O)Cc2cc3c(CN(C)C)c(O)ccc3nc2-1", "note": "[Topotecan HCl]", "z-score of subpopulation abundance": -1.86}
{"compound": "CCCSc1ccc2[nH]c(NC(=O)OC)nc2c1", "note": "[Albendazole]", "z-score of subpopulation abundance": 0.31}
{"compound": "O=C1CN(/N=C/c2ccc([N+](=O)[O-])o2)C(=O)N1", "note": "[Nitrofurantoin]", "z-score of subpopulation abundance": -0.11}
{"compound": "CCc1cc(C(N)=S)ccn1", "note": "[Ethionamide]", "z-score of subpopulation abundance": 0.05}
{"compound": "CC[C@@]1(O)C(=O)OCc2c1cc1n(c2=O)Cc2cc3cc(O)ccc3nc2-1", "note": "[Hydroxy Camptothecine]", "z-score of subpopulation abundance": -3.85}
{"compound": "COC(=O)C1=C(C)NC(C)=C(C(=O)OCCN(C)Cc2ccccc2)C1c1cccc([N+](=O)[O-])c1", "note": "(stereo not given) [Nicardipine HCl]", "z-score of subpopulation abundance": 0.72}
{"compound": "CCCCCCCCOc1ccccc1C(=O)Nc1ccc(C(=O)OCC[N+](C)(CC)CC)cc1", "note": "[Otilonium Bromide]", "z-score of subpopulation abundance": 0.74}
{"compound": "Fc1ccc(C(c2ccc(F)cc2)N2CCN(C/C=C/c3ccccc3)CC2)cc1", "note": "[Flunarizine 2HCl]", "z-score of subpopulation abundance": 0.52}
{"compound": "Nc1nc2c(ncn2COCCO)c(=O)[nH]1", "note": "[Aciclovir]", "z-score of subpopulation abundance": 0.29}
{"compound": "CC(=O)Oc1ccc(C(=C2CCCCC2)c2ccc(OC(C)=O)cc2)cc1", "note": "[Cyclofenil]", "z-score of subpopulation abundance": -0.48}
{"compound": "CN(C)CCC=C1c2ccccc2CCc2ccccc21", "note": "[Amitriptyline HCl]", "z-score of subpopulation abundance": -1.69}
{"compound": "COC(=O)C1=C(C)NC(C)=C(C(=O)OC2CCCN(Cc3ccccc3)C2)C1c1cccc([N+](=O)[O-])c1", "note": "(stereo not given) [Benidipine HCl]", "z-score of subpopulation abundance": 0.07}
{"compound": "O=C1c2c(O)ccc(O)c2C(=O)c2c(NCCNCCO)ccc(NCCNCCO)c21", "note": "[Mitoxantrone 2HCl]", "z-score of subpopulation abundance": 3.06}
{"compound": "N/C(=N\\N=C\\c1ccc(Cl)cc1)N/N=C/c1ccc(Cl)cc1", "note": "[Robenidine Hydrochoride]", "z-score of subpopulation abundance": -2.55}
{"compound": "CC/C(=C(/CC)c1ccc(O)cc1)c1ccc(O)cc1", "note": "[Diethylstilbestrol]", "z-score of subpopulation abundance": -1.48}
{"compound": "C[N+]1(C)CCC(OC(=O)C(O)(c2ccccc2)C2CCCC2)C1", "note": "(stereo not given) [Glycopyrrolate]", "z-score of subpopulation abundance": 0.76}
{"compound": "C[C@]12CC[C@@H]3c4ccc(OS(=O)(=O)O)cc4CC[C@H]3[C@@H]1CCC2=O", "note": "[Estropipate]", "z-score of subpopulation abundance": -0.6}
{"compound": "CN(Cc1ccc(C(C)(C)C)cc1)Cc1cccc2ccccc12", "note": "[Butenafine HCl]", "z-score of subpopulation abundance": -1.41}
{"compound": "COC(=O)C1=C(C)NC(C)=C(C(=O)OC(C)C)C1c1cccc2nonc12", "note": "(stereo not given) [Isradipine]", "z-score of subpopulation abundance": 0.62}
{"compound": "Cc1ccsc1/C=C/C1=NCCCN1C", "note": "[Morantel tartrate]", "z-score of subpopulation abundance": 0.13}
{"compound": "C=C[C@H]1CN2CC[C@H]1C[C@@H]2[C@@H](O)c1ccnc2ccc(OC)cc12", "note": "[Quinidine sulfate]", "z-score of subpopulation abundance": 0.61}
{"compound": "CCCN1CCCC[C@H]1C(=O)Nc1c(C)cccc1C", "note": "[Ropivacaine HCl]", "z-score of subpopulation abundance": 0.42}
{"compound": "CCCCCOc1ccc(-c2cc(-c3ccc(C(=O)N[C@H]4C[C@@H](O)[C@@H](O)NC(=O)[C@@H]5[C@@H](O)[C@@H](C)CN5C(=O)[C@H]([C@H](O)CC(N)=O)NC(=O)[C@H]([C@H](O)[C@@H](O)c5ccc(O)c(OS(=O)(=O)O)c5)NC(=O)[C@@H]5C[C@@H](O)CN5C(=O)[C@H]([C@@H](C)O)NC4=O)cc3)no2)cc1", "note": "[Micafungin Sodium]", "z-score of subpopulation abundance": 1.46}
{"compound": "NC(=O)N1c2ccccc2C=Cc2ccccc21", "note": "[Carbamazepine]", "z-score of subpopulation abundance": -0.08}
{"compound": "N=C(N)NS(=O)(=O)c1ccc(N)cc1", "note": "[Sulfaguanidine]", "z-score of subpopulation abundance": -0.67}
{"compound": "C1CCN2C[C@@H]3C[C@@H](CN4CCCC[C@@H]34)[C@H]2C1", "note": "[(-)-Sparteine Sulfate]", "z-score of subpopulation abundance": -0.85}
{"compound": "C[C@]12CCC(=O)C=C1[C@@H]1C[C@@H]1[C@H]1[C@@H]3[C@@H]4C[C@@H]4[C@@]4(CCC(=O)O4)[C@@]3(C)CC[C@@H]12", "note": "[Drospirenone]", "z-score of subpopulation abundance": 0.11}
{"compound": "Cc1onc(-c2ccccc2Cl)c1C(=O)N[C@@H]1C(=O)N2[C@@H]1SC(C)(C)[C@@H]2C(=O)O", "note": "[Cloxacillin Sodium]", "z-score of subpopulation abundance": 0.4}
